According to PubChem BioAssay (EPA / NIEHS):
Calls of active or inactive are those of the source. How the source made its calls: active means hit-call score of the fitted dose curve at least 0.9, where 1 is the maximum; inactive means score below 0.9.

assay: ATG_TA_CIS: Attagene CIS-FACTORIAL HepG2 Assay for human TA Basal Promoter (AID 2282964); details: HepG2 Attagene CIS-factorial TA basal promoter reporter; actives raise or lower the signal
Experimental: ATG_CIS is a cell-based, multiplexed-readout assay that uses HepG2, a human liver cell line, with measurements taken at 24 hours after chemical dosing in a 24-well plate.ATG_TA_CIS is one of 52 assay component(s) measured or calculated from the ATG_CIS assay. It is designed to make measurements of mRNA induction, a form of inducible reporter, as detected with fluorescence intensity signals by Reverse transcription polymerase chain reaction (RT-PCR) and Capillary electrophoresis technology.Data from the assay component ATG_TA_CIS was analyzed into 1 assay endpoint. This assay endpoint, ATG_TA_CIS, was analyzed with bidirectional fitting relative to DMSO as the negative control and baseline of activity. Using a type of inducible reporter, measures of mRNA for gain or loss-of-signal activity can be used to understand the background control at the transcription factor-level as they relate to the gene . Furthermore, this assay endpoint can be referred to as a secondary readout, because this assay has produced multiple assay endpoints where this one serves a background control function. To generalize the intended target to other relatable targets, this assay endpoint is annotated to the background measurement intended target family, where the subfamily is internal marker.
Human liver HepG2 cells are transiently transfected with multiple reporter transcription units (MRTUs) in 6-well plates using FuGene 6 reagent (Roche; 3 ml FuGene/1 mg DNA). The MRTU constructs are regulated by a cis-regulating element (promoter). […] A major difference between the CIS and TRANS system is that in CIS activities of endogenous TFs are measured, whereas the TRANS assay evaluates changes in activities of exogenous, chimeric NR-Gal4 proteins. […] At the end of 24 hour incubation, total RNA was isolated using TriZol reagent (Invitrogen). The isolated RNA is then reverse-transcribed using oligo(dT) primer and Mo-MLV reverse transcriptase (Invitrogen) with DNAse I (Ambion) treatment for 30 min. The one-tenth of the produced cDNA was amplified by PCR using Taq DNA polymerase (Invitrogen) and two reporter sequence-specific primers. The PCR products were fluorescently labeled by primer extension with 6-arboxyfluorescein (6-FAM) 5'-labeled reporter sequence-specific primer (2 min at 95 C, 20 s at 68 C and 10 min at 72 C) and these products were digested with 5U of HpaI (New England Biolabs) for 2h at 37 C. The fragments were purified using Qiaquick PCR columns (Qiagen), analyzed on an ABI 3130xL genetic analyzer (Applied Biosystems) with peak positions identified by using a set of X-rhodamine (ROX)-labeled MapMarker1000 molecular weight standards (BioVentures). The raw capillary electrophoresis data was processed using Attagraph software (Attagene).

| SMILES | outcome | AC50 |
| --- | --- | --- |
| NC(=O)c1ccccc1O | inactive | – |
| O=C(O)c1ccccc1Nc1cccc(C(F)(F)F)c1 | – | 100 µM (active) |
| C[Si](C)O[Si](C)(C)O[Si](C)(C)O[Si](C)C | inactive | – |
| Cc1cc(O)c(Cl)c(C)c1Cl | inactive | – |
| Cc1ccccc1C | inactive | – |
| OCCNCc1ccccc1 | inactive | – |
| CCCCCCCCC(=O)OCC | inactive | – |
| CC(C)CCCCCOC(=O)CCS | inactive | – |
| O=S(=O)(O)c1ccc2cc(O)c(S(=O)(=O)O)cc2c1 | inactive | – |
| O=C1CCC(=O)N1Cl | inactive | – |
| CC(=O)OCc1ccco1 | inactive | – |
| NC(CO)(CO)CO | inactive | – |
| Nc1cccc(C(F)(F)F)c1 | inactive | – |
| CCCCCCCC/C=C\CCCCCCCC(=O)O | inactive | – |
| CCCCCCCCCCC=CC#N | inactive | – |
| CC(=O)c1ccc[nH]1 | inactive | – |
| O=P(O)(O)Oc1ccccc1 | inactive | – |
| COCCCOCCCOC | inactive | – |
| CC1=NC(C)OC1C (stereo not given) | inactive | – |
| CCC(C)OC(=O)c1ccc(O)cc1 (stereo not given) | inactive | – |

| SMILES | outcome | AC50 |
| --- | --- | --- |
| CC(C)(Oc1ccc(C2CC2(Cl)Cl)cc1)C(=O)O (stereo not given) | inactive | – |
| Cc1c(C)c([N+](=O)[O-])c(C(C)(C)C)c([N+](=O)[O-])c1C | inactive | – |
| CC1=NN(c2cc(S(=O)(=O)O)ccc2Cl)C(=O)C1N=Nc1ccccc1 (stereo not given) | inactive | – |
| c1c[nH]cn1 | inactive | – |
| Cc1ccc(N/N=c2\c(=O)cc/c(=N/Nc3ccc(S(=O)(=O)O)cc3)c2=O)c(C)c1 | inactive | – |
| COc1cc(NC(=O)CC(C)=O)c(OC)cc1Cl | inactive | – |
| O=C1CCCCCN1SSN1CCCCCC1=O | inactive | – |
| Cc1cccc(OCCOc2cccc(C)c2)c1 | inactive | – |
| Nc1ccc(Oc2ccc(N)c(N)c2)cc1 | inactive | – |
| O=[N+]([O-])C1(Br)COCOC1 | inactive | – |
| C/C=C\C/C=C/CCCCCCCCOC(C)=O | – | 69.7 µM (active) |
| CC=C1CC2C=CC1C2 (stereo not given) | inactive | – |
| Nc1ccc(N)c(Cl)c1 | inactive | – |
| CCOC(=O)NNc1nncc2ccccc12 | inactive | – |
| C=CC(=O)OCC(Br)CBr (stereo not given) | inactive | – |
| CC=CCO | inactive | – |
| Clc1nc2ccccc2s1 | inactive | – |
| CCc1c(C(=O)O)c(=O)cnn1-c1ccc(Cl)cc1 | inactive | – |
| C=CC(=O)OCCOC1C2CCC1C1CC=CC12 (stereo not given) | inactive | – |
| CCCCCCCOC(=O)CCC | inactive | – |
